# Reference: PubChem BioAssay (NCI)
# About 83,000 compounds went through this panel and 20% of them were active in at least one assay; those are over-represented in the sample as a whole.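 Step 1: grow cells in 96-well plates. Step 2: add test compound at a single concentration. Step 3: incubate 48 h. Step 4: record percent growth.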 Values without a mark were called inactive. The source made the active and inactive calls. Rule for the calls: active = growth percent below 10; inactive = the rest.
# Key:
# Experiment in all cases: NCI-60 one-dose screen, 48 h (100 = growth as untreated, 0 = no growth, -100 = all killed)
# HCT-15 colon = conditions: 10 µM
# SNB-75 CNS = conditions: 10 µM
# SNB-19 CNS = conditions: 10 µM
# U251 CNS = conditions: 10 µM
# PC-3 prostate = conditions: 10 µM
# SK-MEL-5 melanoma = conditions: 10 µM
# UACC-62 melanoma = conditions: 10 µM unless noted
# LOX IMVI melanoma = conditions: 10 µM
# SK-MEL-28 melanoma = conditions: 10 µM
# SK-MEL-2 melanoma = conditions: 10 µM
# EKVX NSCLC = conditions: 10 µM
# SN12C renal = conditions: 10 µM
# UO-31 renal = conditions: 10 µM
# TK-10 renal = conditions: 10 µM unless noted
# ACHN renal = conditions: 10 µM
# CAKI-1 renal = conditions: 10 µM
# A498 renal = conditions: 10 µM
# CCRF-CEM leukemia = conditions: 10 µM
# MOLT-4 leukemia = conditions: 10 µM
# HT29 colon = conditions: 10 µM
SMILES,growth (HCT-15 colon),growth (SNB-75 CNS),growth (SNB-19 CNS),growth (U251 CNS),growth (PC-3 prostate),growth (SK-MEL-5 melanoma),growth (UACC-62 melanoma),growth (LOX IMVI melanoma),growth (SK-MEL-28 melanoma),growth (SK-MEL-2 melanoma),growth (EKVX NSCLC),growth (SN12C renal),growth (UO-31 renal),growth (TK-10 renal),growth (ACHN renal),growth (CAKI-1 renal),growth (A498 renal),growth (CCRF-CEM leukemia),growth (MOLT-4 leukemia),growth (HT29 colon)
Cc1ccc(Cl)cc1N1C(=O)CC(Sc2ccccc2N)C1=O (stereo not drawn),93.4%,65.5%,102%,102%,89.5%,110%,95.8%,94.7%,92.5%,107%,104%,96.8%,105%,114%,94.2%,97.2%,103%,93.8%,74.7%,–
COC(=O)c1ccc(C(C)C)cc1,96.2%,103%,103%,98.6%,90.6%,104%,99.4%,95%,110%,116%,92.3%,99.1%,97.4%,–,101%,96.8%,129%,83.9%,101%,–
CCN(CC)c1ccc2nc3ccc(=[N+](CC)CC)cc-3oc2c1,35.5%,1.61% (active),-1.56% (active),-13.9% (active),4.1% (active),-53.4% (active),-39.1% (active),-22.7% (active),2.45% (active),–,8.19% (active),0.99% (active),56%,-26.1% (active),8.56% (active),34.9%,74.4%,11.2%,-21.4% (active),–
CC(=O)c1ccc(C)c(N)c1,100%,97.6%,99%,98.4%,92.8%,110%,99.9%,76.8%,105%,–,91.8%,96%,81.4%,98.5%,101%,92.9%,95.4%,94.3%,103%,–
N=c1c(C(=O)OCc2ccccc2)ncc(CCl)n1O,99.7%,83.6%,95.6%,71.4%,95.9%,96.9%,91.1%,42.2%,98.1%,–,101%,88.6%,83.5%,106%,94.6%,92.2%,103%,94%,97.8%,–
O=S(=O)(O)CC(O)CN1CCN(CCO)CC1 (stereo not drawn),102%,102%,115%,106%,81.1%,107%,117%,96.8%,117%,–,119%,110%,91.6%,116%,111%,106%,106%,103%,90.3%,–
Cc1nc2c(ccc3ccccc32)s1,110%,108%,107%,99.3%,99.7%,112%,107%,98.4%,105%,–,110%,107%,96.9%,119%,111%,103%,115%,85.7%,103%,–
COc1ccc(C)cc1OC,104%,104%,107%,97.2%,105%,99.7%,99.5%,96.1%,115%,112%,108%,99.3%,89.8%,104%,115%,101%,94.5%,–,110%,–
O=c1cc2oc3cc(O)c(O)cc3c(-c3ccccc3O)c-2cc1O,91.7%,62.9%,72.5%,58.4%,73.9%,74.2%,80.5%,64.8%,81.6%,110%,84%,66.4%,34.9%,108%,24%,–,48%,11%,63.8%,–
O=S(=O)(O)C(Nc1ccccc1)c1ccccc1 (stereo not drawn),105%,71.9%,101%,101%,102%,77.3%,88.9%,93.8%,104%,82.2%,104%,97.8%,92.7%,100%,97.6%,93.8%,81.3%,115%,106%,–
COc1nc(N)nc2c1ncn2C1OC(CO)CC1O (stereo not drawn),101%,89.7%,103%,112%,99.2%,105%,100%,107%,108%,106%,102%,103%,82.4%,105%,97.4%,104%,114%,58.8%,97.7%,–
CCN(CC)C(=O)/C=C(/C)c1ccccc1,104%,93.2%,105%,105%,93.4%,90.1%,103%,98.7%,106%,–,107%,104%,102%,107%,110%,100%,86.6%,100%,114%,–
CCCC(=O)Nc1ccc2c(c1)CN1C(=O)c3ccccc3C1=N2,98.3%,104%,110%,98.6%,98.6%,98.5%,100%,105%,111%,100%,108%,100%,86.1%,96.4%,111%,97.2%,88.5%,99.6%,98.4%,–
O=C(CN1CCNCC1)N1CCOCC1,104%,86.9%,102%,106%,100%,110%,106%,98.4%,115%,–,107%,104%,84.6%,110%,110%,101%,116%,100%,81.6%,–
CCN(CC)CCCC(C)Nc1ccnc(/C=C/c2ccc(Cl)cc2)c1 (stereo not drawn),-33.4% (active),-49.3% (active),53.6%,-58.1% (active),45.5%,-96.7% (active),-55.8% (active),-71.2% (active),-87.5% (active),-69.4% (active),50.5%,61.1%,-48.5% (active),-38.8% (active),35.2%,–,22.2%,6.37% (active),13.3%,–
O=C(CS)Nc1ccc2ccccc2c1,75.9%,112%,101%,98%,70%,91.9%,94.1%,86.7%,102%,116%,119%,101%,–,128%,93.6%,–,98.8%,81.1%,84.5%,–
O=c1cc(-c2ccccc2)oc2c1ccc1ccccc12,97.7%,71.4%,75.5%,83.8%,84%,79.6%,85.6%,89.3%,99.3%,–,80.1%,84.2%,58.9%,108%,–,90.8%,73%,89.4%,75.6%,–
NC(=S)N/N=C/c1ccc(N)cc1,102%,96.1%,104%,96.6%,82.2%,99.8%,95.8%,91.5%,112%,104%,101%,108%,91.6%,–,108%,–,91.2%,87.2%,77.7%,–
CC(C)COC(=O)COC(=O)OCCOCCOC(=O)OCC(=O)OCC(C)C,104%,102%,101%,94.9%,94.8%,101%,97.6%,106%,107%,–,119%,97.9%,89.8%,91.9%,95.7%,116%,99.9%,106%,–,–

SMILES,growth (HCT-15 colon),growth (SNB-75 CNS),growth (SNB-19 CNS),growth (U251 CNS),growth (PC-3 prostate),growth (SK-MEL-5 melanoma),growth (UACC-62 melanoma),growth (LOX IMVI melanoma),growth (SK-MEL-28 melanoma),growth (SK-MEL-2 melanoma),growth (EKVX NSCLC),growth (SN12C renal),growth (UO-31 renal),growth (TK-10 renal),growth (ACHN renal),growth (CAKI-1 renal),growth (A498 renal),growth (CCRF-CEM leukemia),growth (MOLT-4 leukemia),growth (HT29 colon)
CCC(=O)Oc1ccc(OC)cc1,105%,90.7%,104%,98.3%,110%,107%,99.8%,105%,112%,–,104%,101%,80.9%,84.4%,101%,98.3%,101%,101%,92.5%,–
CCOc1ccc(/C=N/N=C(N)N)cc1OCC,97.6%,–,97.6%,103%,–,–,93.1%,101%,92.4%,113%,91.8%,108%,74.7%,106%,–,95.7%,101%,95.4%,87.6%,89.5%
CCCC[P+](c1ccccc1)(c1ccccc1)c1ccccc1,99.5%,53.5%,55.3%,30.1%,26.8%,16.1%,44.3%,41%,69.1%,75.7%,–,60.1%,86.9%,74.8%,84.9%,–,75.5%,–,59.1%,–
N#Cc1c(N)sc(=S)c2c1CCCC2,104%,104%,105%,107%,100%,114%,114%,99.4%,112%,–,107%,105%,91.6%,116%,103%,98.5%,113%,101%,95.4%,–
O=C1c2ccccc2C(=O)N1OCc1ccccc1,109%,83.6%,112%,113%,77.7%,110%,108%,109%,113%,96.7%,98.7%,110%,–,133%,101%,95.2%,134%,97.3%,93.7%,–
O=[N+]([O-])c1ccc(Sc2ccncn2)c([N+](=O)[O-])c1,85.3%,81.8%,106%,106%,71.9%,93.1%,74.1%,4.84% (active),96.1%,–,105%,51.3%,51.1%,34.3%,37.2%,–,127%,41.2%,66.1%,–
O=C1Cc2cc(O)ccc2O1,117%,86%,107%,103%,107%,101%,101%,83.1%,108%,101%,104%,102%,83.7%,115%,105%,103%,92.7%,94%,91.2%,–
CC(=O)NCc1cc(C)c(C)cc1C,–,87.9%,109%,97.9%,93.5%,104%,109%,98.6%,103%,98%,–,103%,83.6%,92.6%,104%,98.8%,118%,–,96.2%,97.2%
O=C1OC(c2ccc(F)cc2)CC1CN1CCOCC1 (stereo not drawn),–,89.1%,98.1%,–,88.9%,104%,110%,89.2%,109%,–,–,102%,83.5%,83.2%,105%,85.8%,–,–,102%,90.3%
CCCCCC(C)(CC(=O)O)CC(=O)O,–,97.4%,116%,102%,–,101%,119%,112%,108%,–,–,110%,97.6%,111%,103%,116%,113%,107%,103%,105%
CCOC(=O)C1=C(Nc2ccc(Br)cc2)C(=O)N(CC)C1,–,94.7%,84%,–,101%,97.7%,84.2%,94.3%,101%,124%,–,86%,84.1%,101%,92.4%,88.2%,90.9%,–,103%,103%
CN(C)CCN(Cc1ccccc1)c1ccccc1,–,108%,105%,106%,106%,–,97.8%,93.2%,113%,124%,110%,97.5%,107%,110%,110%,77.2%,99%,123%,90.5%,98.3%
CCOC(=O)C/C(C)=N\O,–,118%,99.2%,–,96.8%,100%,107%,100%,121%,107%,–,98.6%,81.6%,93.4%,112%,92.8%,111%,–,95.2%,98.9%
C=CCCCCCCCCCOC(C)=O,–,101%,98.3%,–,95.2%,101%,95.7%,99.2%,112%,98.5%,–,98.8%,92.4%,91.5%,110%,104%,111%,101%,103%,103%
CCCC1(c2ccccc2)NC(=O)NC1=O (stereo not drawn),–,86.5%,105%,113%,99%,99.3%,97.4%,105%,104%,103%,118%,104%,–,95.2%,103%,116%,121%,99.7%,123%,111%
Nc1nc(N)c2cc(S(=O)(=O)c3cccc(C(F)(F)F)c3)ccc2n1,–,–,43.6%,32.2%,39.6%,–,32.5%,28.6%,69.9%,89.8%,44%,33.7%,56%,72.6%,38.4%,65.1%,78.4%,45.8%,37.3%,22.9%
COc1ccc2c(c1)CCc1c-2n[nH]c1-c1[nH]nc2c1CCc1cc(OC)ccc1-2,–,29.3%,–,54.2%,50.4%,37.2%,25.8%,43.8%,58.7%,61.7%,59.8%,91.6%,–,109%,57.8%,53.2%,109%,41.8%,50.4%,52.3%
O=[N+]([O-])c1ccc(/C=C/C=C/c2ccccc2)c(Cl)c1,–,94.2%,99.7%,92%,94.1%,101%,96.6%,98%,106%,94.3%,–,98.3%,92.8%,121%,100%,95%,88.9%,90.7%,86.4%,90.3%
